From PubChem BioAssay (EPA / NIEHS)
Active and inactive are the calls of the source. How the source made its calls: active means hit-call score of the fitted dose curve at least 0.9, where 1 is the maximum; inactive means score below 0.9.

Legend:
Conditions in all cases: mRNA level, 48 h; actives raise or lower the signal
[1] = read-out: JUN Transcription Factor, JUN (gene 3725); assay: LTEA_HepaRG_JUN: Life Technologies and Expression Analysis (LTEA) Assay for JUN Transcription Factor using HepaRG (AID 2283513)
In short: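 Read-out is JUN transcript level by TaqMan qRT-PCR, normalized to ACTB, GAPDH and POLR2A, after 48 h chemical treatment of HepaRG cells. Concentration-response spanned eight half-log points up to 100 uM in 0.5% DMSO.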

[2] = read-out: Lipase C (LIPC), LIPC (gene 3990); assay: LTEA_HepaRG_LIPC: Life Technologies and Expression Analysis (LTEA) Assay for Lipase C (LIPC) using HepaRG (AID 2283514)
In short: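 HepaRG, 48 h exposure, 8-pt half-log series from 100 uM in 0.5% DMSO, duplicates. Readout: LIPC mRNA by Fluidigm qRT-PCR, housekeeping-normalized (ACTB/GAPDH/POLR2A). Gain or loss fitted bidirectionally against DMSO baseline.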

[3] = read-out: Lipoprotein lipase (LPL), LPL (gene 4023); assay: LTEA_HepaRG_LPL: Life Technologies and Expression Analysis (LTEA) Assay for Lipoprotein lipase (LPL) using HepaRG (AID 2283515)
In short: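 HepaRG, 48 h exposure, 8-pt half-log dilutions from 100 uM, 0.5% DMSO vehicle, duplicates; qRT-PCR (Fluidigm array) of LPL mRNA vs housekeeping genes; bidirectional curve fit relative to DMSO baseline.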

[4] = read-out: MicroRNA 122 (MIR122), gene 406906; assay: LTEA_HepaRG_MIR122: Life Technologies and Expression Analysis (LTEA) Assay for MicroRNA 122 (MIR122) using HepaRG (AID 2283516); further: the transcript read is the microRNA miR-122
In short: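 Human liver HepaRG cultures receive test chemicals for 48 h at eight half-log concentrations from 100 uM. Expression is quantified by qRT-PCR with ACTB/GAPDH/POLR2A normalization and fitted bidirectionally against 0.5% DMSO.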

[5] = read-out: matrix metalloproteinase-10 (MMP10), MMP10 (gene 4319); assay: LTEA_HepaRG_MMP10: Life Technologies and Expression Analysis (LTEA) Assay for matrix metalloproteinase-10 (MMP10) using HepaRG (AID 2283517)
In short: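 Transcript levels come from Fluidigm qRT-PCR normalized to three housekeeping genes, with curves fitted bidirectionally against 0.5% DMSO. Human HepaRG cells were dosed for 48 hours at concentrations up to 100 uM.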

[6] = read-out: MYC, MYC (gene 4609); assay: LTEA_HepaRG_MYC: Life Technologies and Expression Analysis (LTEA) Assay for MYC using HepaRG (AID 2283518)
In short: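 Cells are thawed, plated and cultured 48 h, then treated for 48 h with test chemicals (eight half-log concentrations from 100 uM, 0.5% DMSO vehicle). RNA is isolated and MYC expression quantified by qRT-PCR against three housekeeping genes.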

[7] = read-out: matrix metalloproteinase-3 (MMP3), MMP3 (gene 4314); assay: LTEA_HepaRG_MMP3: Life Technologies and Expression Analysis (LTEA) Assay for matrix metalloproteinase-3 (MMP3) using HepaRG (AID 2283519)
In short: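 qRT-PCR read-out of MMP3 mRNA (normalised to three housekeeping genes) in HepaRG liver cells after 48 h chemical exposure; 8-point half-log series, top 100 uM, 0.5% DMSO vehicle. Bidirectional curve fitting against DMSO baseline.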

[8] = read-out: Paternally Expressed 10 (PEG10), PEG10 (gene 23089); assay: LTEA_HepaRG_PEG10: Life Technologies and Expression Analysis (LTEA) Assay for Paternally Expressed 10 (PEG10) using HepaRG (AID 2283520);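 on AC50: PEG10 transcript by qRT-PCR normalised to ACTB GAPDH and POLR2A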
In short: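 Human HepaRG cultures are dosed for 48 h across an eight-point half-log series starting at 100 uM, with 0.5% DMSO as vehicle and baseline. Gain or loss of PEG10 transcript is measured by qRT-PCR and fitted in both directions.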

[9] = read-out: Nuclear factor NF-kappa-B p105 subunit (Homo sapiens) (UniProt P19838); assay: LTEA_HepaRG_NFKB1: Life Technologies and Expression Analysis (LTEA) Assay for Nuclear Factor Kappa B Subunit 1 (NFKB1) using HepaRG (AID 2283521);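 further: TaqMan qRT-PCR transcript normalised to ACTB GAPDH and POLR2A housekeeping genes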
In short: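 Differentiated human HepaRG cells were exposed for 48 h in serum-free induction medium to eight concentrations (top 100 uM, half-log steps, 0.5% DMSO), in duplicate. NFKB1 mRNA was measured by TaqMan qRT-PCR, normalized to ACTB/GAPDH/POLR2A, and fitted bidirectionally against DMSO.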

[10] = read-out: Protein phosphatase 2A (PPP2R4), PTPA (gene 5524); assay: LTEA_HepaRG_PPP2R4: Life Technologies and Expression Analysis (LTEA) Assay for Protein phosphatase 2A (PPP2R4) using HepaRG (AID 2283522)
In short: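 Cells were plated, cultured 48 h, switched to serum-free induction medium, then dosed for 48 h (8 points, max 100 uM, 0.5% DMSO). RNA was isolated and PPP2R4 expression measured by TaqMan qRT-PCR.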

Sequence of Nuclear factor NF-kappa-B p105 subunit (Homo sapiens) (P19838 whole entry, looked up): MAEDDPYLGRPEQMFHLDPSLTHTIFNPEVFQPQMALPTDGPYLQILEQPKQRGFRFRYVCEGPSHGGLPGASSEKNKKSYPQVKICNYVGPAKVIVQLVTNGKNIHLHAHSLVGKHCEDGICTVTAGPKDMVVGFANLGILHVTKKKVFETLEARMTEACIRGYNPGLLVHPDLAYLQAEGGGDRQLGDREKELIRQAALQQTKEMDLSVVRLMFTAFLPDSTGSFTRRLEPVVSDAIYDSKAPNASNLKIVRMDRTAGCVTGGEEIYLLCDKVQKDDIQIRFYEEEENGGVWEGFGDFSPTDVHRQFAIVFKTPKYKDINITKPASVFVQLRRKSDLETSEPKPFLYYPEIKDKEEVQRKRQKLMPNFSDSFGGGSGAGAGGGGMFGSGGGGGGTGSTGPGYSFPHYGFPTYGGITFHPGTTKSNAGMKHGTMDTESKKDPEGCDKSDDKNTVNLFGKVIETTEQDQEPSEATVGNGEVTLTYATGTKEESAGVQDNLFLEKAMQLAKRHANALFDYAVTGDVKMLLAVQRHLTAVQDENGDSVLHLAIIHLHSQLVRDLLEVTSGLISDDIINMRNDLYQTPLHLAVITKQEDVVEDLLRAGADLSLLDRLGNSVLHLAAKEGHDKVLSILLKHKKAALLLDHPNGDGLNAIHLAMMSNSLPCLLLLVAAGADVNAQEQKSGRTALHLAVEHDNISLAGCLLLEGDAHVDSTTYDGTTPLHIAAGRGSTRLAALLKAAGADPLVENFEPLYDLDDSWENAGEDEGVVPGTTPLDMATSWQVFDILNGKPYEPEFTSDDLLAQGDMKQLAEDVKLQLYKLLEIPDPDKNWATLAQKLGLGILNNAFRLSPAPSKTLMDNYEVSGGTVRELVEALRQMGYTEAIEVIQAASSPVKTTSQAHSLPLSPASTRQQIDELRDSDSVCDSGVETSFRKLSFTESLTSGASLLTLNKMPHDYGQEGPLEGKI

SMILES | outcome [1] | outcome [2] | outcome [3] | outcome [4] | outcome [5] | outcome [6] | outcome [7] | outcome [8] | outcome [9] | outcome [10] | AC50 [2] | AC50 [3] | AC50 [6] | AC50 [8] | AC50 [5] | AC50 [7]
O=P1(N(CCCl)CCCl)NCCCO1 (stereo not given) | inactive | inactive | inactive | inactive | inactive | inactive | inactive | inactive | inactive | inactive | – | – | – | – | – | –
O=P(Oc1ccccc1)(Oc1ccccc1)Oc1ccccc1 | inactive | inactive | inactive | inactive | inactive | inactive | inactive | inactive | inactive | inactive | – | – | – | – | – | –
[N-]=[N+]=[N-] | inactive | – | – | inactive | inactive | – | inactive | inactive | inactive | inactive | 81.1 µM (active) | 72.3 µM (active) | 80 µM (active) | – | – | –
CC(C)(C)OOC(C)(C)C | inactive | inactive | inactive | inactive | inactive | inactive | inactive | inactive | inactive | inactive | – | – | – | – | – | –
CCNc1nc(Cl)nc(NC(C)(C)C)n1 | inactive | inactive | inactive | inactive | inactive | inactive | inactive | – | inactive | inactive | – | – | – | 17.4 µM (active) | – | –
Cc1ccc(N)cc1N | inactive | inactive | inactive | inactive | inactive | inactive | inactive | inactive | inactive | inactive | – | – | – | – | – | –
Cc1cccc(N)c1 | inactive | inactive | inactive | inactive | inactive | inactive | inactive | inactive | inactive | inactive | – | – | – | – | – | –
c1ccc(OP(Oc2ccccc2)Oc2ccccc2)cc1 | inactive | inactive | inactive | inactive | inactive | inactive | inactive | inactive | inactive | inactive | – | – | – | – | – | –
CN(C)C(=O)Cl | inactive | inactive | inactive | inactive | inactive | inactive | inactive | inactive | inactive | inactive | – | – | – | – | – | –
CCOC(=O)c1ccccc1C(=O)OCC | inactive | inactive | inactive | inactive | inactive | inactive | inactive | inactive | inactive | inactive | – | – | – | – | – | –
Cc1ccc([N+](=O)[O-])cc1C | inactive | inactive | inactive | inactive | inactive | inactive | inactive | inactive | inactive | inactive | – | – | – | – | – | –
c1nc[nH]n1 | inactive | inactive | inactive | inactive | – | – | – | inactive | inactive | inactive | – | – | 0.104 µM (active) | – | 15.8 µM (active) | 0.0899 µM (active)
ClC(Cl)c1ccccc1 | inactive | inactive | inactive | inactive | inactive | inactive | inactive | inactive | inactive | inactive | – | – | – | – | – | –
O=C(O)C1C(C(=O)O)C2(Cl)C(Cl)=C(Cl)C1(Cl)C2(Cl)Cl (stereo not given) | inactive | inactive | inactive | inactive | inactive | inactive | inactive | inactive | inactive | inactive | – | – | – | – | – | –
CCN(CC)c1ccccc1 | inactive | inactive | inactive | inactive | inactive | inactive | inactive | inactive | inactive | inactive | – | – | – | – | – | –
COCCOCCO | inactive | inactive | inactive | inactive | inactive | inactive | inactive | inactive | inactive | inactive | – | – | – | – | – | –
CCC1(c2ccccc2)C(=O)N=C(O)NC1=O (stereo not given) | inactive | inactive | inactive | inactive | inactive | inactive | inactive | inactive | inactive | inactive | – | – | – | – | – | –
CCCCN(CCCC)N=O | inactive | inactive | inactive | inactive | inactive | inactive | inactive | inactive | inactive | inactive | – | – | – | – | – | –
CCCCCCCc1ccc(O)cc1 | inactive | inactive | inactive | inactive | inactive | inactive | inactive | inactive | inactive | inactive | – | – | – | – | – | –
O=[N+]([O-])c1ccccc1 | inactive | inactive | inactive | inactive | inactive | inactive | inactive | inactive | inactive | inactive | – | – | – | – | – | –
CCOc1ccc(C(C)(C)COCc2cccc(Oc3ccccc3)c2)cc1 | inactive | inactive | inactive | inactive | inactive | inactive | inactive | inactive | inactive | inactive | – | – | – | – | – | –
